Experimental data taken from PubChem BioAssay (NCATS).
Values joined by “and” are separate entries in the source; they are usually repeats but may differ in a detail not shown here. Equal values may be shown once. Records with an inconclusive call do not appear. A number with no mark means an inactive call. Active and inactive are the calls of the source. Calls come from the whole dose curve; as a rule, active = well fitted cell-killing curve with a large enough effect; inconclusive = small, poorly fitted or top-dose-only effect; inactive = flat fitted curve, though single readings scatter.

Key:
[1] = Cellular viability qHTS for adrenocortical cancer (ACC) cell line SW-13 (AID 1963989); details: SW-13 ACC cells viability, CellTiter-Glo, 48 h; activity (max response): hits give low values; note: nearly all actives have a fitted effect of over 65% in size;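 for activity (max response): cells grown in serum-free medium with ITS supplement; % is set by controls: 0 for no effect and ±100 for the full control effect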
Method in brief: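 SW-13 cells in ITS-supplemented serum-free DMEM were plated overnight, then exposed for 48 h at 37C to compound titrations (up to 46 uM final). Viability was read by CellTiter-Glo luminescence; four-parameter logistic fits gave IC50 and efficacy.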

[2] = Cellular viability qHTS for adrenocortical cancer (ACC) cell line NCI-H295R (AID 1963990); details: CellTiter-Glo ATP luminescence, 48 h; series mostly up to 46.1 µM; note: nearly all actives have a fitted effect of over 60% in size;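 for activity change, negative = viability loss: 0% = DMSO only wells and -100% = full killing with cytotoxic reference compound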
Method in brief: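 Luminescent ATP read-out (CellTiter-Glo, 20 min RT) after 48 h drug exposure of NCI-H295R cells; a titration up to 46 uM final. Data normalized to doxorubicin (100% inhibition) and DMSO (0%); 4-parameter fit gives IC50, max response.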
Potency is the fitted concentration of half-maximal effect.

Structure (SMILES) | activity (max response) [1] | Potency [2] | activity change, negative = viability loss [2] | Potency [1]
C[C@H]1CC2[C@@H]3CCC4=CC(=O)C=C[C@]4(C)[C@@]3(F)[C@@H](O)C[C@]2(C)[C@@]1(O)C(=O)CO (some centres undefined) | -7.86% | inactive | – | –
NC(N)=NCCN1CCCCCCC1 | 5.33% | – | 7.14% [at 0.587 µM] | –
CCn1nc(C(=O)O)c(=O)c2cc3c(cc21)OCO3 | 1.15% | inactive | – | –
O=C(O)Cn1c(=O)n(Cc2ccc(Br)cc2F)c(=O)c2ccc(Cl)cc21 | 14.5% | inactive | – | –
CC(=O)Oc1ccc(C(=C2CCCCC2)c2ccc(OC(C)=O)cc2)cc1 | -5.44% | inactive | – | –
CC[C@H](c1ccc(O)cc1)[C@@H](CC)c1ccc(O)cc1 | – | 2.59 µM (active) | – | 5.17 µM (active)
C[C@H](Nc1nc(N[C@H](C)C(F)(F)F)nc(-c2cccc(Cl)n2)n1)C(F)(F)F | -11.6% | inactive | – | –
CCC[C@H](NC(=O)[C@@H]1[C@H]2CCC[C@H]2CN1C(=O)[C@@H](NC(=O)[C@@H](NC(=O)c1cnccn1)C1CCCCC1)C(C)(C)C)C(=O)C(=O)NC1CC1 | -27.4% | inactive | – | –
CC(C)(C)C(=O)CN1C(=O)[C@H](NC(=O)Nc2cccc(C(=O)O)c2)CN(C2CCCCC2)c2ccccc21 | 11.5% | inactive | – | –
Cc1c(Cn2ccnc2)c2ccccc2n1CCC(=O)O | 15.3% | inactive | – | –
C[C@@H](c1ncncc1F)C(O)(Cn1cncn1)c1ccc(F)cc1F (some centres undefined) | 2.11% | inactive | – | –
CC(C)(c1ccc(OCC(O)CO)cc1)c1ccc(OCC(O)CCl)cc1 (centres undefined) | -21.2% | inactive | – | –
CCCCC1C(=O)N(c2ccccc2)N(c2ccc(O)cc2)C1=O (centres undefined) | – | 5.17 µM (active) | – | 16.4 µM (active)
COc1cc(O)c(C(=O)c2ccccc2)cc1S(=O)(=O)O | 9.22% | inactive | – | –
CCCC(=O)OC[C@@H](OC(=O)CCC)[C@@H](OC(=O)CCC)[C@H](Cn1c2nc(=O)[nH]c(=O)c-2nc2cc(C)c(C)cc21)OC(=O)CCC | -8.77% | inactive | – | –
NCc1ccccc1Sc1ccccc1CO | -6.09% | inactive | – | –
Cc1[nH]cnc1CN1CCc2c(c3ccccc3n2C)C1=O | 6.95% | inactive | – | –
C=C[C@H]1CN2CC[C@H]1C[C@H]2[C@H](O)c1ccnc2ccc(OC)cc12 | -6.74% | inactive | – | –
COc1ccc(-n2cnc3cc(C(=O)N4CCCCC4)ccc32)cc1 | -10.1% | inactive | – | –
CNC(=O)c1c(C)oc2cc(Oc3ncnc4cc(OC)c(OC)cc34)ccc12 | 9.66% | inactive | – | –
N=C1S/C(=C\c2ccc(-c3ccc4c(c3)C(=O)NC4=O)o2)C(=O)N1c1ccc(Br)cc1 | 2.9% | inactive | – | –
COc1ccc(Cl)c(Nc2nc3ccccc3nc2NS(=O)(=O)c2cccc(NC(=O)C(C)(C)N)c2)c1 | – | 20 µM (active) | – | 25.1 µM (active)
CCN(CC)CCOc1ccccc1C(=O)CCc1ccccc1 | -19.2% | inactive | – | –
COc1ccc2c(c1)CC[C@@H]1[C@@H]2CC[C@]2(C)[C@@H](NCCCCCCN3C(=O)C=CC3=O)CC[C@@H]12 | -14.7% | inactive | – | –

Structure (SMILES) | activity (max response) [1] | Potency [2] | activity change, negative = viability loss [2] | Potency [1]
c1ccc2c(c1)CCCC2C1=NCCN1 (centres undefined) | 5.7% | inactive | – | –
Cc1cc(Nc2cc(N)ncn2)c(=O)n2c1C(=O)NC21CCCCC1 | 0.221% | inactive | – | –
CCNC(=O)[C@H]1O[C@@H](n2cnc3c(N)nc(NCCc4ccc(CCC(=O)O)cc4)nc32)[C@H](O)[C@@H]1O | -2.22% | inactive | – | –
CN(C)N(C)C(=O)[C@@]1(Cc2ccccc2)CCCN(C(=O)[C@@H](Cc2c[nH]c3ccccc23)NC(=O)C(C)(C)N)C1 | -15.4% | inactive | – | –
O=C(O)CCc1nc2ccccc2[nH]1 | 0.871% | inactive | – | –
Cn1cc(-c2nc(N[C@@H]3CCCC[C@@H]3N)c(F)c3c2C(=O)NC3)cn1 | 8.72% | – | 0.124% [at 3.81 µM] | –
Cc1ccc(/C(=C\CN2CCCC2)c2ccccn2)cc1 | 2.73% | inactive | – | –
O=C(O)c1ccccn1 | 1.31% | inactive | – | –
COc1cccc(-c2c(C)n(Cc3c(F)cccc3C(F)(F)F)c(=O)n(C[C@H](NCCCC(=O)O)c3ccccc3)c2=O)c1F | 3.23% and 7.63% | inactive | – | –
COC(=O)C1=C(C)NC(C)=C(C(=O)OCC(C)=O)C1c1ccccc1[N+](=O)[O-] (centres undefined) | – | 6.51 µM (active) | – | 16.4 µM (active)
CCCCCC1Nc2cc(C(F)(F)F)c(S(N)(=O)=O)cc2S(=O)(=O)N1 (centres undefined) | 4.72% | inactive | – | –
CC(C)(Oc1ccc(Cl)cc1)C(=O)OCCCOC(=O)C(C)(C)Oc1ccc(Cl)cc1 | 0.371% | inactive | – | –
C[C@@H]1CCN(C(=O)CC#N)C[C@@H]1N(C)c1ncnc2[nH]ccc12 | -8.3% | inactive | – | –
CC(=O)OCC(=O)[C@@]1(O)[C@H](C)C[C@H]2[C@@H]3CCC4=CC(=O)C=C[C@]4(C)[C@@]3(F)[C@@H](O)C[C@@]21C | 2.72% | inactive | – | –
CN(CC1(C)CCCO1)S(=O)(=O)c1ccc(Cl)c(S(N)(=O)=O)c1 (centres undefined) | 13.7% | inactive | – | –
C/C(=C1\CCOC(=O)S1)N(C=O)Cc1cnc(C)nc1N | -4.19% | inactive | – | –
COc1c(C)cc(NC(=O)c2nn(Cc3ccc(F)cc3)c3c2CN(C(=O)c2ccc[nH]2)C[C@]3(C)C(N)=O)cc1C | -5.75% | inactive | – | –
COc1ccc2c(c1)c(CC(=O)OC/C=C(\C)CC/C=C(\C)CCC=C(C)C)c(C)n2C(=O)c1ccc(Cl)cc1 | 2.52% | inactive | – | –
COC(=O)C1=C(C)NC(C)=C(C(=O)OCCc2ccc(N3CCN(C(c4ccccc4)c4ccccc4)CC3)cc2)C1c1cccc([N+](=O)[O-])c1 (centres undefined) | 7.28% | inactive | – | –
Nc1nc(OCc2cc(Br)cs2)c2[nH]cnc2n1 | -10.5% | inactive | – | –
C/C(=C\c1csc(C)n1)[C@@H]1C[C@@H]2O[C@]2(C)CCC[C@H](C)[C@H](O)[C@@H](C)C(=O)C(C)(C)[C@@H](O)CC(=O)N1 | – | 8.91 µM (active) | – | 3.16 µM (active)
CCC(=O)O[C@]1(C(=O)CO)CC[C@H]2[C@@H]3CCC4=CC(=O)CC[C@]4(C)[C@H]3CC[C@@]21C | 7.43% | inactive | – | –
CCN(CC)c1ccc(C(=C2C=CC(=[N+](CC)CC)C=C2)c2cc(S(=O)(=O)O)ccc2S(=O)(=O)[O-])cc1 | – | 7.31 µM (active) | – | 8.2 µM (active)
